Shown are actives, neighbours in structure and some others; about 3% of the full set was active somewhere.
LGR2 inh: Drosophila LGR2 receptor signaling inhibition | inhibition, % at 9.99 µM | HEK293 LGR2, CRE-luciferase, bursicon-stimulated, 4 h | 380,000 compounds, 0.35% hits;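 active = drop in luminescence signal, shown as inhibition above about 50% in the replicate tests, limit read from the data, passing the limit was not always enough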;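 note: agonist challenge used bursicon conditioned medium at about half maximal strength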
TROY signal inh: TROY signaling inhibition. Q293 LMP1-TROYcd NF-kB luciferase reporter, 4 h. inhibition, % at 10 µM. 360,000 compounds, 0.98% hits. AID 1347056;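 active = compounds whose plate-normalised and pattern-corrected inhibition of the luciferase reporter signal at the single screening dose is 50% or more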
EBV LMP1 NFkB: Epstein-Barr LMP1 NF-kappaB reporter inhibition; LMP1-induced NF-kappaB luciferase reporter cells, luminescence; inhibition, % at 12.5 µM; 350,000 compounds, 0.69% hits; in the data active = inhibition above about 41%;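 note: 0% = neutral control wells and 100% = reference inhibitor control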
MITF TRPM1 inh: reduces MITF-dependent TRPM1 promoter luciferase signal; SK-MEL-5 TRPM1 promoter luciferase, 24 h; inhibition, % at 12.5 µM; 330,000 compounds, 0.83% hits; AID 488899;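 active = mean inhibition across replicates of 60% or more, whatever share of single replicates reaches that level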
TWEAK-Fn14 inh: blocks TWEAK-Fn14 interaction in a reporter cell assay; AID 1159606; TWEAK-stimulated Fn14 reporter cells, luciferase luminescence, 8 h; 360,000 compounds, 2% hits; inhibition, % at 10 µM; in the data active = inhibition above about 50%
MITF act: activators of MITF-driven TRPM1 promoter activity in SK-MEL-5 cells; 300,000 compounds, 0.75% hits; activation, % at 12.5 µM; AID 588334; SK-MEL-5 TRPM1-promoter luciferase, 24 h; % of positive control, neutral wells = 0;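 active = mean activation of at least 80% with every replicate also reaching 80%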;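 note: 0% = neutral control wells and 100% = parthenolide positive control wells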
* = called active by the depositor; ? = inconclusive; / = not tested or not shown.

SMILES	LGR2 inh	TROY signal inh	EBV LMP1 NFkB	MITF TRPM1 inh	TWEAK-Fn14 inh	MITF act
Cc1cc(C)n(-c2nc3ccccc3c(=O)n2OCC(N)=O)n1	/	2	-7	9	24	-6
COc1ccc(NC(=O)c2cc3cccc(OC)c3oc2=Nc2ccc(C(=O)O)cc2)cc1OC	-1	46	-11	-62	83*	61
Cc1ccc(CNC(=O)c2cc3c(C)nc4ccccc4c3o2)cc1	21	39	40	10	61*	-12
O=[N+]([O-])c1cc(S(=O)(=O)N2CCCCCC2)ccc1F	23	9	-18	93*	-1	-92
CNC[C@@H]1Oc2ncc(/C=C/c3ccccc3)cc2C(=O)N([C@H](C)CO)C[C@H]1C	-11	/	/	/	/	/
CCCc1ccc(-c2ccc(C(=O)O)cc2)nc1	27	48	-12	-12	78*	20
COc1ccc2c3c([nH]c2c1)[C@H](CO)N(Cc1ccncc1)CC31CCN(C(=O)CN(C)C)CC1	-11	/	/	/	/	/
COc1cccc(/C=C(/C(=O)OCC(N)=O)c2ccccc2)c1	7	3	3	-2	-12	3
CCCN1[C@@H]2c3ccc(-c4cccc(F)c4)c(=O)n3C[C@H]1[C@H](CO)[C@H]2C(=O)NCC	7	/	/	/	/	/
COc1ccc(-c2c(C)nn(-c3ccccc3)c2N)cc1	-47	-55	-26	-101	4	103*
COc1ccccc1NS(=O)(=O)c1cc([N+](=O)[O-])ccc1N/N=C/c1c[nH]c2ccccc12	/	52*	-11	8	56*	/
CO[C@@H]1CN(C)C(=O)c2ccc(NC(=O)Nc3ccccc3F)cc2OC[C@@H](C)N(C(C)=O)C[C@H]1C	-20	/	/	/	/	/
Cc1ccc(N(C)S(=O)(=O)c2cc(-c3cnc(C4CC4)o3)ccc2C)cc1	24	56*	-7	-3	78*	0
O=C(CNc1ccc2ccccc2c1)N/N=C/c1ccc([N+](=O)[O-])o1	/	22	-12	59	17	-61
CC(=O)C(C(C)=O)c1c(Cl)c(O)c(O)c2c(C(=O)c3ccccc3)coc12	?	41	8	38	76*	-36
CC(C)C(=O)Nc1cccc(C(=O)Nc2nnc(C(C)C)s2)c1	-29	-6	-4	-87	15	91*
COc1cccc(C(NC(C)=O)c2ccc3cccnc3c2O)c1 (centres undefined)	11	10	50*	84*	15	-83
COc1ccc(-c2ccc([C@H]3[C@@H](CO)N4C(=O)CNC[C@H]34)cc2)cc1	21	/	/	/	/	/
CC(C)(C)c1cc(NC(=O)Nc2ccccc2)no1	-100	-20	-19	-117	-10	113*
CO[C@H]1CN(C)C(=O)c2cc(NC(=O)NC(C)C)ccc2OC[C@H](C)N(S(C)(=O)=O)C[C@H]1C	-5	/	/	/	/	/
Cc1cc(C)nc(Nc2nc(-c3ccccc3)cs2)n1	42	39	-54	0	63*	3
O=C(Nc1ccc(N2CCCCC2)cc1)c1ccccn1	/	87*	75*	82*	100*	-81
CCCC(C(=O)NC(C)(C)C)N(C(=O)c1snc(C(N)=O)c1N)c1ccc2c(c1)OCCO2 (centres undefined)	27	82*	35	20	86*	-19
C/C=C/c1ccc([C@H]2[C@@H](CO)N(C(=O)C3CC3)C23CN(S(=O)(=O)CC)C3)cc1	-1	/	/	/	/	/
Cc1ccccc1N(CC(=O)NCc1ccco1)C(=O)CCC(=O)Nc1nccs1	11	-9	3	1	81*	-2
SMILES	LGR2 inh	TROY signal inh	EBV LMP1 NFkB	MITF TRPM1 inh	TWEAK-Fn14 inh	MITF act
NC(=O)CSc1nc2ccccc2c(=O)n1Cc1ccco1	/	3	-19	12	3	-12
O=C(C1CCC(CNS(=O)(=O)c2cccs2)CC1)N1CCN(c2ccc(Cl)cc2)CC1 (centres undefined)	33	48	33	69*	50	-67
C[C@@H]1CN([C@H](C)CO)S(=O)(=O)c2ccc(C3=CCCC3)cc2O[C@@H]1CN(C)C(=O)C1CCOCC1	-4	/	/	/	/	/
CCc1ccc(C(=O)COC(=O)c2cccs2)cc1	/	6	-25	-76	3	?
CO[C@@H]1CN(C)C(=O)c2cc(NC(=O)C3CCCC3)ccc2OC[C@@H](C)N(CCC(F)(F)F)C[C@H]1C	7	/	/	/	/	/
O=C1CC(=O)N(Cc2ccco2)C(=O)N1	/	1	-3	-10	4	11
CC(C)(C)n1cnc2cc(NC(=O)c3cccs3)ccc21	-33	-53	-20	-86	22	?
CCCC#Cc1ccc2c(c1)O[C@H](CN(C)Cc1ccncc1)[C@@H](C)CN([C@@H](C)CO)S2(=O)=O	9	/	/	/	/	/
C[C@H]1CN([C@@H](C)CO)S(=O)(=O)c2ccc(-c3cccnc3)cc2O[C@@H]1CN(C)C(=O)C1CCCCC1	-13	/	/	/	/	/
Cc1ccccc1-n1c(SCc2cc(=O)n3ccccc3n2)nc2[nH]ncc2c1=O	/	/	13	7	60*	-9
O=C1c2cccc3c([N+](=O)[O-])ccc(c23)C(=O)N1O	-46	12	2	50	-19	-46
Cc1cccc(C(=O)OCC(=O)c2ccc3c(c2)OCCO3)c1O	-11	54*	-18	-59	13	50
Cc1oc2cc3c(C(=O)N4CCCCC4)c(C)oc3cc2c1C(=O)N1CCCCC1	-99	60*	-26	-46	74*	43
O=c1c2ccccc2cnn1CCOc1ccccc1	86*	72*	74*	58	97*	-61
C[C@H](CO)N1C[C@H](C)[C@@H](CN(C)C(=O)Nc2cccc3ccccc23)Oc2ccc(NC(=O)CCC(F)(F)F)cc2C1=O	0	/	/	/	/	/
O=C(c1ccc(F)cc1)N1CC(=O)N2[C@H](CO)[C@H](c3ccc(C#CC4CCCCC4)cc3)[C@@H]2C1	6	/	/	/	/	/
CC(=O)N1CCc2c(sc(NC(=O)C3CC3)c2-c2nc3ccccc3s2)C1	3	-9	-11	4	-51	0
O=C(NC12CC3CC(CC(C3)C1)C2)c1ccc([N+](=O)[O-])o1	7	-5	-2	63*	21	/
CN(C)c1ccc(N=Nc2nc3ccccc3n2C)cc1	103*	90*	57*	?	104*	-60
Cc1ccc(S(=O)(=O)N2[C@@H](c3ccc(C(C)(C)C)cc3)C(C(=O)O)=CC[C@H]2c2ccc(Cl)cc2)cc1	13	88*	8	-2	89*	4

From PubChem BioAssay
